Molecules are shown by their SMILES.

A short description of the test: small-molecule binders of probe aInhba, primary screen, biochemical, small-molecule microarray, 635/667 nm fluorescence (AID 1148).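 Note: score merges 667nm spot fluorescence with signal-to-noise for antibody binding to printed compounds.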 As to conditions: higher = more signal.
Molecule `C=CC[C@]1(C(=O)O)N=C(c2ccc(OCCCO)cc2)O[C@H]1c1ccccc1CN=[N+]=[N-]` yielded a composite z-score of -0.108. In turn, `C[N+](C)(C)CCCCNC(=O)[C@H]1C[C@H]2C(=O)N3CCC[C@H]3C(=O)N2[C@H]1c1ccc(O)cc1` yielded a composite z-score of -0.164. The value for `[N-]=[N+]=NCc1ccccc1[C@@H]1OC(c2ccc(OCCCO)cc2)=N[C@]1(Cc1ccccc1)C(=O)O` was -0.016; that for `CN(C)CCCN1C(=O)[C@@]2(c3ccc([N+](=O)[O-])cc3)CC(=O)N(C3CCCCC3)[C@@H]2c2ccc(CO)cc21` was -0.101; that for `CCOC1=C2C(c3ccc(C)cc3)N(S(=O)(=O)c3ccc(C)cc3)CC2n2c(=O)n(-c3ccccc3)c(=O)n2C1` (stereo unspecified) was 0.0135. To `O=C1c2ccccc2[C@](Cc2ccccc2I)(C(=O)O)[C@H](c2ccc(CO)cc2)N1Cc1ccccc1C(F)(F)F` belongs -0.024; to `CCCCCCCCCCC(O)C1C=CC2C(=O)N(c3ccccc3)C(=O)C2N1Nc1ccc([N+](=O)[O-])cc1` (stereo unspecified), -0.0059. Consider `CCOC(=O)C1=CC[C@@H](c2cccc(Cl)c2)N(S(=O)(=O)c2ccc(C)cc2)[C@H]1c1ccc(C#N)cc1`, for which the composite z-score was 0.0627. For `CCCCCCC#C[Si](O[C@H](c1ccccc1)c1cn([C@H](C)c2ccccc2)nn1)(C(C)C)C(C)C`, the composite z-score was -0.361. To `O=C(NCC(F)(F)F)[C@@H]1c2ccccc2C(=O)N(Cc2ccccc2)[C@H]1c1ccc(CO)cc1` belongs -0.214. To `O=C1OCC=C[C@H]2OC34C=CCN(c5ccc(Cl)cc5)C(=O)[C@H]3N(CCCO)C(=O)[C@@H]4[C@@H]12` (stereo partly specified) belongs -0.15; to `CCOC(=O)N1C(c2ccc(OCCCO)cc2)=NC(C(=O)OC)N1C(=O)OCC` (stereo unspecified), 0.0614. To `Cc1ccc(S[C@]2(C(=O)NCC(F)(F)F)CC(=O)N(C3Cc4ccccc4C3)[C@@H]2c2ccc(CO)cc2I)cc1` belongs -0.0471; to `[N-]=[N+]=Nc1ccccc1C[C@]1(C(=O)N2CCCCC2)N=C(c2ccc(OCCCO)cc2)O[C@H]1c1ccccc1N=[N+]=[N-]`, 0.622; to `C=CCNC(=O)[C@H]1[C@@H]2C(=O)O[C@@H](c3ccccc3)[C@@H](c3ccccc3)N2[C@@H](c2ccc(O)cc2)[C@]12C(=O)Nc1ccc(C#Cc3ccc(OC)cc3)cc12`, -0.0523. As to `[N-]=[N+]=NCc1ccccc1C[C@]1(C(=O)NCc2ccccc2)COC(c2ccc(OCCCO)cc2)=N1`, the composite z-score is 0.0301. To `O=C1OCC=C[C@H]2OC34C=CCN(CCN5CCOCC5)C(=O)[C@H]3N(CCCCCCO)C(=O)[C@@H]4[C@@H]12` (stereo partly specified) belongs -0.0604. To `[N-]=[N+]=Nc1ccccc1[C@H]1OC(c2ccc(OCCCO)cc2)=N[C@@]1(CCS(=O)(=O)c1ccccc1)C(=O)N1CCOCC1` belongs 0.496; to `COC(=O)[C@@]1(Cc2ccccc2)[C@H]2c3cc(C(=O)N(C)C)n(Cc4cc(F)c(F)c(F)c4)c3C[C@H]2CN1C(=O)c1ccccc1`, 0.681. The value for `O=C1O[C@H](c2ccccc2)[C@H](c2ccccc2)N2[C@H]1[C@@H](C(=O)N1CCCCCCC1)[C@]1(C(=O)Nc3ccc(C#CC4=CCCCC4)cc31)[C@H]2c1ccc(O)cc1` was 1.98. Turning to `[N-]=[N+]=NCc1ccccc1C[C@]1(C(N)=O)N=C(c2ccc(OCCCO)cc2)O[C@H]1c1ccccc1N=[N+]=[N-]`, the composite z-score came out at 0.0906. `C=CCOC(=O)[C@H]1[C@@H]2C(=O)O[C@@H](c3ccccc3)[C@@H](c3ccccc3)N2[C@@H](c2ccc(OCCOC(=O)[C@H]3C[C@H]4C(=O)N[C@@H](CCCC[N+](C)(C)C)C(=O)N4[C@H]3c3ccc(O)cc3)cc2)[C@]12C(=O)Nc1ccccc12` displayed a composite z-score of -0.258. The value for `CC(C)NC(=O)[C@@]1(c2ccc([N+](=O)[O-])cc2)CC(=O)N(C(C)C)[C@@H]1c1ccc(CO)cc1` was -0.203; that for `COc1ccc([Si](C)(C)[C@@H]2[C@@H](CCn3cc([C@H](O)c4ccccc4)nn3)O[C@]3(C(=O)N(C)c4ccccc43)[C@H]2C)cc1` was -0.0465. The value for `COCCOC(=O)N1C(=O)[C@@]2(c3cc(C#CC4=CCCCC4)ccc31)[C@H](C(=O)N1CCN(c3ncccn3)CC1)[C@H]1C(=O)O[C@H](c3ccccc3)[C@H](c3ccccc3)N1[C@@H]2c1ccc(OCCO)cc1` was 0.471.

`C=CCOC(=O)[C@@H]1[C@H]2C(=O)O[C@H](c3ccccc3)[C@H](c3ccccc3)N2[C@H](c2ccc(OCCOC(=O)[C@H]3C[C@H]4C(=O)N[C@@H](CC(C)C)C(=O)N4[C@H]3c3cccc(OCCO)c3)cc2)[C@@]12C(=O)Nc1ccc(I)cc12` registered a composite z-score of 0.247. To `CC(C)N1C(=O)c2ccccc2[C@](C)(C(=O)NCCCN(C)C)[C@@H]1c1ccc(CO)cc1` belongs -0.204; to `CC(=O)NCCCC[C@@H]1NC(=O)[C@@H]2C[C@H](C(=O)NCCCCCC[N+](C)(C)C)[C@H](c3cccc(OCCO)c3)N2C1=O`, -0.0425. To `CCCCN1CC=CC23O[C@@H]4C=CCCOC(=O)C4[C@H]2C(=O)N(CCCO)[C@@H]3C1=O` (stereo partly specified) belongs -0.176; to `C=CCC(OC(C)=O)[C@@H]1[C@@H](N(Cc2cc3ccccc3o2)C(=O)c2cccc3ccccc23)c2cc(OCCCO)ccc2N1C(=O)Cc1ccc(OC)cc1` (stereo partly specified), -0.0804; to `C=CCN1C(=O)[C@]2(COC(c3ccc(OCCCO)cc3)=N2)Cc2ccccc21`, 0.167. As to `C=C[C@H](C)[C@H](OC(=O)Nc1ccc(OC)cc1)c1ccc(O)c2ccccc12`, the composite z-score is -0.128. For `COc1ccccc1CN1C(=O)c2ccccc2[C@](Cc2ccccc2I)(C(=O)NC2CC2)[C@@H]1c1ccc(CO)cc1`, the composite z-score came to 0.0374. To `C=CC[C@@]1(C(N)=O)N=C(c2ccc(OCCCO)cc2)O[C@@H]1c1ccccc1N=[N+]=[N-]` belongs 0.195.

`CCN(CC)c1ccc(N2CC=CC34O[C@@H]5C=CCOC(=O)[C@@H]5[C@H]3C(=O)N(CCCCCO)[C@@H]4C2=O)cc1` (stereo partly specified): the composite z-score was -0.186.

The molecule `COCCOC(=O)N1C(=O)[C@@]2(c3cc(C#CCC(C(=O)OC)C(=O)OC)ccc31)[C@H](c1ccc(OCCO)cc1)N1[C@H](c3ccccc3)[C@H](c3ccccc3)OC(=O)[C@H]1[C@@H]2C(=O)NC[C@H](O)c1ccccc1` yielded a composite z-score of 0.281.

The values above are taken from PubChem BioAssay.
